Compounds without any hit were thinned out: in the full panel of roughly 83,000, 20% have a hit.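 Assay: single dose, 48 h. Readout: percent growth (0 = no net growth; negative = cell death). Active: <10.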 Values without a mark were called inactive. Active and inactive are the calls of the source.

Growth data for seven compounds are collected here from PubChem BioAssay (NCI).

Some test systems named below: DU-145 prostate; K-562 leukemia; MALME-3M melanoma; MDA-MB-231 breast; RXF 393 renal; SF-268 CNS; SF-295 CNS; SF-539 CNS; UACC-257 melanoma; M14 melanoma; HCT-15 colon; HT29 colon; SNB-75 CNS; SNB-19 CNS; U251 CNS; PC-3 prostate; SK-MEL-5 melanoma; UACC-62 melanoma; LOX IMVI melanoma; SK-MEL-28 melanoma.
Holding throughout (assay): NCI-60 one-dose screen, 48 h (100 = growth as untreated, 0 = no growth, -100 = all killed)
Conditions in all cases: 10 µM unless noted

In the case of `Cc1ccc(C[P+](c2ccccc2)(c2ccccc2)c2ccccc2)cc1`, the growth in the test on DU-145 prostate is 7.44% (active); in the test on K-562 leukemia, 2.1% (active); with MALME-3M melanoma, 10.1%; with MDA-MB-231 breast, 18.7%; with RXF 393 renal it was 16.6%; in the test with SF-268 CNS, 15.5%. The growth in the test with SF-295 CNS is 2.31% (active); with SF-539 CNS, 16.3%; in the test on UACC-257 melanoma, 3.36% (active); in the test on M14 melanoma, 5.62% (active); in the test on HCT-15 colon it was 82.5%; in the test with HT29 colon, 2.44% (active). For the same compound, the growth is -3.92% (active) in the test with SNB-75 CNS; 19.9% in the test with SNB-19 CNS; 7.54% (active) with U251 CNS; 4.25% (active) with PC-3 prostate; -66.3% (active) in the test with SK-MEL-5 melanoma; 6.79% (active) with UACC-62 melanoma. In addition, the values for the growth in the test on LOX IMVI melanoma and with SK-MEL-28 melanoma were 15.4% and 9.82% (active), respectively.

Regarding `C#Cc1c2c(c(OC)c3c1OCO3)[C@H]([C@H]1OC(=O)c3c1ccc(OC)c3OC)N(C)CC2`, the growth in the test on DU-145 prostate was 95.1%; in the test with K-562 leukemia, 31.2%; in the test with MALME-3M melanoma it was 69.9%; with MDA-MB-231 breast it was 87.5%; in the test with RXF 393 renal it was 92.3%; in the test with SF-268 CNS it was 90.4%. In addition, the growth in the test with SF-295 CNS was 77.7%; in the test with SF-539 CNS it was 96.3%; with UACC-257 melanoma it was 82.8%; in the test with M14 melanoma it was 71.4%; in the test with HCT-15 colon, 60.7%; with HT29 colon it was 60.7%. In addition, the growth was 85.8% with SNB-75 CNS; 92.7% in the test on SNB-19 CNS; 87.9% in the test on U251 CNS; 76.5% in the test with PC-3 prostate; 93.4% in the test on SK-MEL-5 melanoma; 75.6% in the test with UACC-62 melanoma. Moreover, the growth with LOX IMVI melanoma was 79.7%; in the test on SK-MEL-28 melanoma it was 95.1%.

Turning to `O=C(O)CCN1C(=O)/C(=C/C(Cl)=C/c2ccccc2)SC1=S`, the growth in the test on DU-145 prostate was 22.2%; in the test on K-562 leukemia, 14.5%; with MALME-3M melanoma, 36.1%; with MDA-MB-231 breast, 49.9%; in the test on RXF 393 renal it was -10.2% (active); in the test with SF-268 CNS, 26.5%. Besides, the growth was 51.5% with SF-295 CNS; 10.2% with SF-539 CNS; 33.3% in the test with UACC-257 melanoma; 10.3% in the test with M14 melanoma; -50.3% (active) with HCT-15 colon; 10.1% in the test with HT29 colon. For the same compound, the growth in the test on SNB-75 CNS was 13.2%; in the test on SNB-19 CNS, 34.5%; in the test with U251 CNS it was 20.8%; in the test with PC-3 prostate, 47%; in the test on SK-MEL-5 melanoma, 38.9%; with UACC-62 melanoma, 16.1%. For the same compound, the growth in the test on LOX IMVI melanoma is -32.4% (active); in the test with SK-MEL-28 melanoma, 13.9%.

In the case of `COCCNC(=O)Nc1ccc2nc(-c3cccs3)c(-c3cccs3)nc2c1`, the growth in the test with DU-145 prostate was 96.2%; in the test with K-562 leukemia, 83.3%; in the test on MALME-3M melanoma, 94.8%; in the test on MDA-MB-231 breast it was 92.3%; in the test with RXF 393 renal, 82.5%; with SF-268 CNS it was 102%. Besides, the growth with SF-295 CNS is 78.6%; in the test on SF-539 CNS, 85.6%; in the test on UACC-257 melanoma, 103%; with M14 melanoma, 103%; in the test with HCT-15 colon it was 90.9%; in the test with HT29 colon, 87.8%. The growth in the test with SNB-75 CNS was 81.6%; in the test on SNB-19 CNS it was 95.5%; with U251 CNS, 96.7%; in the test on PC-3 prostate it was 79.2%; with SK-MEL-5 melanoma, 89.5%; with UACC-62 melanoma, 85.1%. The figures for the growth in the test with LOX IMVI melanoma and in the test with SK-MEL-28 melanoma were 82.8% and 96.7%, respectively.

Regarding `CCCCCCCCCCCCCCCCCCOc1ccccc1CC(=O)OCC[N+](C)(C)C`, the growth in the test on DU-145 prostate is 36.1%; in the test with K-562 leukemia, 18.6%; with MALME-3M melanoma it was 26.9%; in the test with MDA-MB-231 breast it was -2.29% (active); with RXF 393 renal it was -54% (active); in the test with SF-268 CNS it was 15%. The growth with SF-295 CNS is 45.8%; with SF-539 CNS, 21.3%; with UACC-257 melanoma, 22.3%; in the test with M14 melanoma, 6.22% (active); with HCT-15 colon, 57.5%; in the test with HT29 colon, 8.73% (active). The growth in the test with SNB-75 CNS was -16.4% (active); with SNB-19 CNS, 29.9%; with U251 CNS it was -76.6% (active); in the test with PC-3 prostate, 5.84% (active); with SK-MEL-5 melanoma, 25.3%; with UACC-62 melanoma, 18.6%. In addition, the growth is 29.3% in the test on LOX IMVI melanoma and 64.8% in the test on SK-MEL-28 melanoma.

As to `O=C(/C=C/c1cccs1)Nc1ncc(Cc2ccccc2F)s1`, the growth is 11.4% in the test on DU-145 prostate; 24% in the test on K-562 leukemia; 40.5% in the test with MALME-3M melanoma; 33.8% in the test with MDA-MB-231 breast; -32.4% (active) with RXF 393 renal; 55.9% with SF-268 CNS. The growth in the test on SF-295 CNS is 9.52% (active); in the test with SF-539 CNS, -4.04% (active); in the test with UACC-257 melanoma, 58.6%; in the test with M14 melanoma, -3.15% (active); in the test on HCT-15 colon it was 27.1%; in the test with HT29 colon, 8.61% (active). For the same compound, the growth in the test with SNB-75 CNS is -7.95% (active); with SNB-19 CNS, 28.9%; in the test with U251 CNS, 17%; in the test on PC-3 prostate, 29.6%; in the test with SK-MEL-5 melanoma, 6.05% (active); in the test with UACC-62 melanoma it was 16.8%. For the same compound, the growth with LOX IMVI melanoma is 20.4%; in the test with SK-MEL-28 melanoma it was 54.4%.

With `COC1/C=C/OC2(C)Oc3c(C)c(O)c4c(O)c(c(/C=N/Nc5ccc([N+](=O)[O-])cc5[N+](=O)[O-])c(O)c4c3C2=O)NC(=O)C(C)=C/C=C/C(C)C(O)C(C)C(O)C(C)C(OC(C)=O)C1C` (stereo not given), the growth in the test with DU-145 prostate was 39.4%; in the test on K-562 leukemia, 4.82% (active); with MALME-3M melanoma it was 29.2%; in the test on MDA-MB-231 breast, -7.83% (active); in the test on RXF 393 renal, -74.3% (active); in the test on SF-268 CNS, 13.8%. Further, the growth is 81.1% in the test with SF-295 CNS; -2.39% (active) in the test on SF-539 CNS; 34.6% with UACC-257 melanoma; 11.4% with M14 melanoma; 41.6% in the test on HCT-15 colon; -37.2% (active) in the test on HT29 colon. The growth with SNB-75 CNS is 67%; in the test with SNB-19 CNS it was 38.6%; in the test on U251 CNS, -31.9% (active); with PC-3 prostate, 34.2%; with SK-MEL-5 melanoma, 29.7%; in the test with UACC-62 melanoma, -41.3% (active). Also, the growth in the test with LOX IMVI melanoma is -56.9% (active); with SK-MEL-28 melanoma, 37.3%.
